# In PubChem BioAssay (EPA / NIEHS):
# Results filed as inconclusive are left out. Some compounds were tested as several samples or in several runs, with calls that do not always agree. Calls of active or inactive are those of the source. Rule for the calls, unless noted: active = hit-call score of the fitted dose curve at least 0.9, where 1 is the maximum; inconclusive = response in the unintended direction; inactive = score below 0.9.
# What was measured:
# [1] = read-out: glucuronosyltransferase (UGT1A1), UGT1A1 (gene 54658); assay: CLD_UGT1A1_24hr: CellzDirect (CLD) Gene Expression Assay for glucuronosyltransferase (UGT1A1) at 24 hours (AID 2283696)
# In short: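 UGT1A1 transcript induction was measured by quantitative nuclease protection assay (chemiluminescence) in human hepatocyte cultures 24 h after daily fresh dosing, with 0.2% DMSO as vehicle and baseline.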
# [2] = read-out: ABC Transporter (ABCB11), ABCB11 (gene 8647); assay: CLD_ABCB11_48hr: CellzDirect (CLD) Gene Expression Assay for ABC Transporter (ABCB11) at 48 hours (AID 2283697)
# In short: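 Induction of ABCB11 mRNA relative to 0.2% DMSO, measured at 48 h by qNPA chemiluminescence. Cultured human hepatocytes (two donors) received fresh dosing solutions at several concentrations on two consecutive days.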
# [3] = read-out: Cytochrome P450 2C19 (Homo sapiens) (UniProt P33261); assay: CLD_CYP2C19_48hr: CellzDirect (CLD) Gene Expression Assay for xenobiotic metabolism (CYP2C19) at 48 hours (AID 2283700);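 note: fitted upward so actives raise CYP2C19 mRNA above the 0.2% DMSO vehicle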
# In short: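 CYP2C19 mRNA induction read by chemiluminescent quantitative nuclease protection assay after 48 h, with fresh compound added daily for two days to cultured human liver hepatocytes. Activity fitted upward against 0.2% DMSO vehicle.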
# [4] = read-out: Cytochrome P450 2C9 (Homo sapiens) (UniProt P11712); assay: CLD_CYP2C9_48hr: CellzDirect (CLD) Gene Expression Assay for xenobiotic metabolism (CYP2C9) at 48 hours (AID 2283701; active = hit-call score of the fitted dose curve at least 0.9, where 1 is the maximum; inactive = score below 0.9)
# In short: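 mRNA level measured by quantitative nuclease protection (S1 digestion, chemiluminescent detection) in lysates of human primary hepatocytes exposed 48 h with daily re-dosing. Induction fitted positively versus 0.2% DMSO; morphology-based cytotoxicity flagged yes/no.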
# [5] = CLD_ACTIN_48hr: CellzDirect (CLD) Gene Expression Assay for Baseline Control (Actin) at 48 hours (AID 2283702)
# In short: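 Background-control actin mRNA read by qNPA chemiluminescence at 48 h. Human hepatocyte cultures from two donors received fresh multi-concentration chemical doses daily for two days; 0.2% DMSO served as vehicle baseline.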
# [6] = read-out: Broad substrate specificity ATP-binding cassette transporter ABCG2 (Homo sapiens) (UniProt Q9UNQ0); assay: CLD_ABCG2_48hr: CellzDirect (CLD) Gene Expression Assay for ABC Transporter (ABCG2) at 48 hours (AID 2283704)
# In short: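 ABCG2 transcript measured at 48 h by quantitative nuclease protection (chemiluminescent) and fitted for increase relative to 0.2% DMSO. Hepatocyte cultures from separate donors got fresh compound daily over two days; morphology annotated cytotoxicity.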
# [7] = read-out: Glyceraldehyde-3-phosphate dehydrogenase (Homo sapiens) (UniProt P04406); assay: CLD_GAPDH_48hr: CellzDirect (CLD) Gene Expression Assay for Baseline Control (Glyceraldehyde 3-phosphate dehydrogenase) at 48 hours (AID 2283706);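 note: active means higher GAPDH mRNA than DMSO vehicle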
# In short: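 GAPDH baseline-control readout: qNPA chemiluminescent mRNA quantitation in human liver primary cells 48 h after daily dosing on two consecutive days, vehicle 0.2% DMSO; gain of signal fitted against DMSO, cytotoxicity flagged by phase-contrast morphology.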
# [8] = read-out: Cytochrome P450 3A4 (Homo sapiens) (UniProt P08684); assay: CLD_CYP3A4_48hr: CellzDirect (CLD) Gene Expression Assay for xenobiotic metabolism (CYP3A4) at 48 hours (AID 2283698)
# In short: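 CYP3A4 induction read by qNPA chemiluminescence after 48 h, with fresh dosing solutions on consecutive days, in cultured human hepatocytes (two donors). Vehicle 0.2% DMSO as baseline; microscopy-based cytotoxicity annotated yes/no alongside data.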
# [9] = read-out: alkyl and aryl transferase (GSTA2), GSTA2 (gene 2939); assay: CLD_GSTA2_48hr: CellzDirect (CLD) Gene Expression Assay for alkyl and aryl transferase (GSTA2) at 48 hours (AID 2283708);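 note: active means mRNA induction above DMSO vehicle baseline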
# In short: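 GSTA2 mRNA quantified by qNPA chemiluminescence in human primary hepatocyte lysates after 48 h of daily fresh chemical dosing. Increases fitted against 0.2% DMSO vehicle baseline; cytotoxicity from morphology annotated yes/no.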
# [10] = read-out: glucuronosyltransferase (UGT1A1), UGT1A1 (gene 54658); assay: CLD_UGT1A1_48hr: CellzDirect (CLD) Gene Expression Assay for glucuronosyltransferase (UGT1A1) at 48 hours (AID 2283709);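 note: actives increase expression relative to DMSO so potency refers to induction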
# In short: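 Quantitative nuclease protection assay (chemiluminescent) for UGT1A1 mRNA at 48 h in human hepatocyte cultures from two donors, redosed daily with fresh solutions. Induction fitted relative to 0.2% DMSO; phase-contrast morphology annotated cytotoxicity.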
# [11] = STM_H9_OrnithineISnorm_perc: Stemina devTOX quickPredict H9 human embryonic stem cell (hESC)-based Assay for Ornithine (ORN) Metabolite Biomarker, Normalized (AID 2283712; active = hit-call score of the fitted dose curve at least 0.9, where 1 is the maximum; inactive = score below 0.9;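 note: ornithine released into spent medium during last day measured by mass spectrometry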)
# In short: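 Metabolite endpoint from spent media of pluripotent H9 cells treated 72 h with daily re-feeding; ornithine measured by UPLC-HRMS against its 13C spike-in and referenced to the median 0.1% DMSO vehicle response.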
# [12] = STM_H9_CystineISnorm_perc: Stemina devTOX quickPredict H9 human embryonic stem cell (hESC)-based Assay for Cystine (CYSS) Metabolite Biomarker, Normalized (AID 2283713; active = hit-call score of the fitted dose curve at least 0.9, where 1 is the maximum; inactive = score below 0.9)
# In short: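 Normalized cystine level in conditioned medium from the final 24h of a 72h treatment of pluripotent H9 cells (daily media and compound renewal). Quantified by UPLC-HRMS with C13-labeled internal standard; scaled to median of 0.1% DMSO vehicle wells.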
# [13] = CEETOX_H295R_MTT_cell_viability: Viability Assessment in the CeeTox HT-H295R MTT Assay (AID 2283718; active = hit-call score of the fitted dose curve at least 0.9, where 1 is the maximum; inactive = score below 0.9;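 for AC50: curve fitted both ways so AC50 may mark viability loss or gain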)
# In short: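 Human H295R adrenal cells, prestimulated 48 h with 10 uM forskolin, were exposed 48 h to chemicals in 0.1% DMSO. Viability was measured in the same wells by MTT (0.5 mg/ml, 4 h, 37 C), absorbance 570/650 nm, as percent of controls.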
# [14] = read-out: xenobiotic metabolism (CYP1A2), CYP1A2 (gene 1544); assay: CLD_CYP1A2_48hr: CellzDirect (CLD) Gene Expression Assay for xenobiotic metabolism (CYP1A2) at 48 hours (AID 2283703)
# In short: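 Cytotoxicity was flagged yes/no from morphology, while CYP1A2 transcript induction was detected by qNPA chemiluminescence after a 48-hour exposure. Human primary hepatocyte cultures from separate donors received fresh dosing solutions daily over two days, with 0.2% DMSO as vehicle and baseline.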
# [15] = read-out: xenobiotic metabolism (CYP1A1), CYP1A1 (gene 1543); assay: CLD_CYP1A1_48hr: CellzDirect (CLD) Gene Expression Assay for xenobiotic metabolism (CYP1A1) at 48 hours (AID 2283705)
# In short: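 CYP1A1 transcript measured by quantitative nuclease protection (chemiluminescent) 48 h after two daily treatments of human hepatocyte cultures, versus 0.2% DMSO. Morphology-based cytotoxicity flags accompany data; two donor preparations used.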
# [16] = STM_H9_OrnCyssISnorm_ratio: Stemina devTOX quickPredict H9 human embryonic stem cell (hESC)-based Assay for Ornithine (ORN):Cystine (CYSS) Ratio (AID 2283714)
# In short: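 UPLC-HRMS of spent media: ORN/CYSS ratio of internal-standard-normalized percentages, DMSO (0.1%) baseline. Pluripotent H9 hESCs, 72h exposure, daily re-dosing with fresh media; last 24h media collected.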
# [17] = ArunA_CellTiter_hNC: Viability Assessment in the ArunA Biomedical's Oris Neural Crest (hNC) Cell Migration Assay (AID 2283752)
# In short: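 Cytotoxicity endpoint run alongside the migration assay: neural crest cells on Matrigel, 60,000 per well, preincubated 16 h at 37C, treated 72 h; CellTiter Aqueous One signal loss relative to DMSO.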
# [18] = Tanguay_ZF_120hpf_ActivityScore_legacy: (Legacy) Oregon State University Tanguay Lab 120 Hour Post-fertilization zebrafish Assay Score for Activity (AID 2283742);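 note: dechorionated Tropical 5D wild-type zebrafish embryos held singly per well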
# In short: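 Dechorionated 5D embryos, one per well, static exposure 6–120 hpf, 28C, sealed and dark; final DMSO 0.64% (vol/vol). Brightfield binary scoring of mortality plus 18 endpoints; gain-of-signal fit versus DMSO baseline.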
# Chain of Cytochrome P450 3A4 (Homo sapiens) (P08684 whole entry, looked up): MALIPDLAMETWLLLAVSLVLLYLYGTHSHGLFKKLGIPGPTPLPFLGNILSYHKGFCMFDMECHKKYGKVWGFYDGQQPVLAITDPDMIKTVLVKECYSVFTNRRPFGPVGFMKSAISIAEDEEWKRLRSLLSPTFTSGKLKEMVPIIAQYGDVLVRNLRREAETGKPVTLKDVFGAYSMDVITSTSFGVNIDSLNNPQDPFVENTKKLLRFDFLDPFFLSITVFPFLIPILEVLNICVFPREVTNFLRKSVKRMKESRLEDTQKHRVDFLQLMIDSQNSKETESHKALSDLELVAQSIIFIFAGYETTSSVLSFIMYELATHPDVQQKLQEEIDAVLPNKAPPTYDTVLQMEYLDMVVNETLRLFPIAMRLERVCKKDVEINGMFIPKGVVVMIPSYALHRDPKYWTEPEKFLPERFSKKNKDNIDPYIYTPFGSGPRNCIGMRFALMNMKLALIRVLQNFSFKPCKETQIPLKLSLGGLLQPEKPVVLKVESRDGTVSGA
# Chain of Broad substrate specificity ATP-binding cassette transporter ABCG2 (Homo sapiens) (Q9UNQ0 whole entry, looked up): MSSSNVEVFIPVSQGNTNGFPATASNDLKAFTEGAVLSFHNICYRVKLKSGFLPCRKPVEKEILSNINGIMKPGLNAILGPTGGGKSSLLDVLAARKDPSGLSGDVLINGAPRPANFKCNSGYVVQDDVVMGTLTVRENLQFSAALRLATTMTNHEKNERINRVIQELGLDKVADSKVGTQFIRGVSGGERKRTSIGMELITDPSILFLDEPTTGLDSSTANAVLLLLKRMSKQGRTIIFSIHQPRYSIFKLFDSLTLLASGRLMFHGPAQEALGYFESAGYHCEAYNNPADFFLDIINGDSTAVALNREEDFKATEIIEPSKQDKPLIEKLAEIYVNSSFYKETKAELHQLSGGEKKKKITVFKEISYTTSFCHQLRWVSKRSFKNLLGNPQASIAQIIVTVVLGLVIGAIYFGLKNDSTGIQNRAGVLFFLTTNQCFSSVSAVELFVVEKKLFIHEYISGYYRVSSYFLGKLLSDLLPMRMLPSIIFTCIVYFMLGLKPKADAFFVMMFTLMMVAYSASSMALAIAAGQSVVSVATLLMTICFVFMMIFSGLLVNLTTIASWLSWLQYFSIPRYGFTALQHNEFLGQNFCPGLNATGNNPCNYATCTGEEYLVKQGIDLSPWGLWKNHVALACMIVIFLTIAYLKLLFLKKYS
# Chain of Glyceraldehyde-3-phosphate dehydrogenase (Homo sapiens) (P04406 whole entry, looked up): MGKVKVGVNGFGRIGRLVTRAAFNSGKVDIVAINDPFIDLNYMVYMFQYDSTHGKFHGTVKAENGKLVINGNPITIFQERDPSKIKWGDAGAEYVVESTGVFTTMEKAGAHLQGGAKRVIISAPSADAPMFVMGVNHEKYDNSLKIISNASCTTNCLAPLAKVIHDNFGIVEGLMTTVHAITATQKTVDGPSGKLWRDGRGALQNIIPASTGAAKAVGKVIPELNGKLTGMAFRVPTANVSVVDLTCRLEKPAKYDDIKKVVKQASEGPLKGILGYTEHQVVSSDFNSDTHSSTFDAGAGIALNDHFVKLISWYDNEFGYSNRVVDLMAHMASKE
# Chain of Cytochrome P450 2C19 (Homo sapiens) (P33261 whole entry, looked up): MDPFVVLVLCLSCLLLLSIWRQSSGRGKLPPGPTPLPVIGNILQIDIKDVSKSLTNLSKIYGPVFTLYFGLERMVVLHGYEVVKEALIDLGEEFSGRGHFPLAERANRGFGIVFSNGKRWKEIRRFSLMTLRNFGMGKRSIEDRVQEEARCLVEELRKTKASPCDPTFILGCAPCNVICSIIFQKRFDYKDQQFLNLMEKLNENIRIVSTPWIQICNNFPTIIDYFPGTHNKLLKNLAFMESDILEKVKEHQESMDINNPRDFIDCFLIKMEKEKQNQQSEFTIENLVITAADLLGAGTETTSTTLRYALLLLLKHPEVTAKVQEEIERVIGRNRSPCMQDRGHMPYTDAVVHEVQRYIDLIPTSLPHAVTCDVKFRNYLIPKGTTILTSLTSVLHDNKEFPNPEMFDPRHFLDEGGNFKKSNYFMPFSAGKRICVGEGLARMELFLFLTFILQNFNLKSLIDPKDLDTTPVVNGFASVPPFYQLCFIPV
smiles,measurement,setting,value
Cc1cc(C)nc(NC(=O)NS(=O)(=O)c2ccccc2C(=O)OC2COC2)n1,outcome,[1],inactive
same,outcome,[2],inactive
same,outcome,[3],inactive
same,outcome,[4],inactive
same,outcome,[5],inactive
same,outcome,[6],inactive
same,outcome,[7],inactive
O=C(O)C(F)(F)C(F)(F)C(F)(F)C(F)(F)C(F)(F)C(F)(F)C(F)(F)F,outcome,[1],inactive
same,AC50,[8],3.97 µM (active)
same,outcome,[3],inactive
same,outcome,[5],inactive
same,outcome,[6],inactive
same,outcome,[7],inactive
same,outcome,[9],inactive
same,outcome,[10],inactive
same,outcome,[11],inactive
same,outcome,[12],inactive
CNC(=O)Oc1ccccc1OC(C)C,outcome,[1],inactive
same,AC50,[8],3.99 µM (active)
same,outcome,[3],inactive
same,outcome,[4],inactive
same,outcome,[5],inactive
same,outcome,[7],inactive
same,outcome,[10],inactive
same,outcome,[13],inactive
CCc1ccc(C(=O)NN(C(=O)c2cc(C)cc(C)c2)C(C)(C)C)cc1,AC50,[1],4.06 µM (active)
same,outcome,[2],inactive
same,AC50,[8],2.15 µM (active)
same,outcome,[4],inactive
same,AC50,[10],3.53 µM (active)
same,outcome,[13],inactive
Oc1cc(Cl)ccc1Oc1ccc(Cl)cc1Cl,outcome,[1],inactive
same,outcome,[2],inactive
same,outcome,[8],inactive
same,outcome,[3],inactive
same,outcome,[5],inactive
same,outcome,[14],inactive
same,outcome,[6],inactive
same,outcome,[15],inactive
same,outcome,[7],inactive
same,outcome,[9],inactive
same,AC50,[11],86.3 µM (active)
same,AC50,[12],81.2 µM (active)
same,AC50,[16],75.8 µM (active)
same,AC50,[13],0.0234 µM (active)
same,outcome,[13],inactive
same,outcome,[17],inactive
COC(=O)c1ccccc1S(=O)(=O)NC(=O)Nc1nc(C)nc(OC)n1,outcome,[1],inactive
same,outcome,[8],inactive
same,outcome,[3],inactive
same,outcome,[5],inactive
same,outcome,[6],inactive
same,outcome,[7],inactive
same,outcome,[9],inactive
O=C1c2ccccc2C(=O)N1SC(Cl)(Cl)Cl,outcome,[1],inactive
same,outcome,[2],inactive
same,outcome,[3],inactive
same,outcome,[5],inactive
same,outcome,[6],inactive
same,outcome,[7],inactive
same,outcome,[9],inactive
same,outcome,[13],inactive
COc1cc(OC)nc(NC(=O)NS(=O)(=O)c2cc(NC=O)ccc2C(=O)N(C)C)n1,outcome,[1],inactive
same,outcome,[2],inactive
same,outcome,[4],inactive
same,outcome,[6],inactive
same,outcome,[7],inactive
same,outcome,[9],inactive
CC(C)OC(=O)Nc1cccc(Cl)c1,AC50,[1],20 µM (active)
same,AC50,[8],36.3 µM (active)
same,outcome,[3],inactive
same,outcome,[4],inactive
same,outcome,[5],inactive
same,AC50,[14],2.46 µM (active)
same,outcome,[7],inactive
same,outcome,[9],inactive
same,outcome,[11],inactive
same,AC50,[12],11.1 µM (active)
same,AC50,[16],11.7 µM (active)
same,outcome,[13],inactive
same,AC50,[18],39.2 µM (active)
CCOc1nc(NC)nc(NC(=O)NS(=O)(=O)c2ccccc2C(=O)OC)n1,outcome,[1],inactive
same,outcome,[2],inactive
same,outcome,[8],inactive
same,outcome,[4],inactive
same,outcome,[6],inactive
same,outcome,[7],inactive
same,outcome,[9],inactive
COP(=O)(OC)OC=C(Cl)Cl,outcome,[1],inactive
same,outcome,[2],inactive
same,outcome,[8],inactive
same,outcome,[3],inactive
same,outcome,[4],inactive
same,outcome,[5],inactive
same,outcome,[6],inactive
same,outcome,[7],inactive
same,outcome,[9],inactive
